Screens: PubChem, National Center for Advancing Translational Sciences (NCATS)
Cruzain inh Det = inhibitors of Trypanosoma cruzi cruzain with detergent | P25779 | purified cruzain, Z-FR-AMC fluorescence, 0.01% Triton | Potency, µM, most hits filed as inhibitors | 200,000 compounds, 0.43% hits | AID 1478; also: nearly all actives have a fitted effect of over 40% in size
Target sequence (P25779 123-467 limits assumed): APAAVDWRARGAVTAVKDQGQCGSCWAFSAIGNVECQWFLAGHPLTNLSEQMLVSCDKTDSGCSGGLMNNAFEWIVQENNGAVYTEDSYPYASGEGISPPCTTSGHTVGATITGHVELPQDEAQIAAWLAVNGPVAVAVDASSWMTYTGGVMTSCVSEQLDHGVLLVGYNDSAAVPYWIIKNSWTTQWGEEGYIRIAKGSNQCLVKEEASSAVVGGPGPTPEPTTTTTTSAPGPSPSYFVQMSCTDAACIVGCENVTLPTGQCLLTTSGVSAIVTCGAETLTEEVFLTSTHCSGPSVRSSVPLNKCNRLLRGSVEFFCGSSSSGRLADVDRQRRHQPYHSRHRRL
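Cruzain (1.5 nM) preincubated 15 min at RT with compound in 100 mM sodium acetate pH 5.5, 5 mM DTT, 0.01% Triton X-100. Reaction started with 2 uM Z-FR-AMC; AMC fluorescence (ex 360/em 450 nm) change over 60 s gave rate.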
Cruzain inh noDet = cruzain (T. cruzi) inhibition without detergent; P25779; purified cruzain, Z-FR-AMC fluorescence, no detergent; AID 1476; 200,000 compounds, 2.3% hits; Potency, µM, hits mostly inhibitors; also: nearly all actives have a fitted effect of over 40% in size
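Purified cruzain at 1.5 nM, pre-incubated 15 min with compound at room temperature in 100 mM sodium acetate pH 5.5, 5 mM DTT, 0.00005% Triton X-100. Reaction started with 2 uM Z-FR-AMC; AMC fluorescence increase over 60 s gives rate.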
NS1 function inh = blocks influenza NS1 protein function; Potency, µM (series often up to 46.1 µM); 270,000 compounds, 0.4% hits; AID 2326; calls by dose curve; also: actives are rising curves; nearly all actives have a fitted effect of over 50% in size
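OD600 was taken as the measure of yeast growth restored by compound in an NS1-expressing S. cerevisiae strain. Cells had been washed out of glucose medium and diluted 1:100 into galactose -URA medium, pH 6.0.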
Hits are given with their value; 0 = inactive; ? = inconclusive; - = no result shown; ! = a repeat was not active. The full list was thinned out, with hits kept by preference. Unless noted, calls follow the shape of the dose curve; as a rule, active = well fitted curve in the direction sought with a large enough effect; inconclusive = small, poorly fitted or top-dose-only effect, or another doubt; inactive = no such curve, though single readings can be large; an effect the other way counts as inactive or inconclusive.

SMILES	Cruzain inh Det	Cruzain inh noDet	NS1 function inh
CCOC(=O)C1=C(CSCC(=O)OC)NC(=O)NC1c1cc(C)ccc1C (stereo not given)	0	0	0
O=C(NC(=S)Nc1ccc(N2CCCCC2)cc1)c1ccc2c(c1)OCCO2	0	25.1µM	0
O=C(O)C1Cc2c([nH]c3ccccc23)C(c2coc3ccccc3c2=O)N1 (stereo not given)	0	0	-
CCOC(=O)C1=C(c2ccccc2)NC(=S)NC1c1cc([N+](=O)[O-])ccc1OC (stereo not given)	0	25µM	0
O=C(CSc1nc2c([nH]c3ccccc32)c(=O)n1-c1ccccc1)Nc1ccc2c(c1)OCCO2	0	25.1µM	-
Cc1cn2c(=O)cc(COc3cccc(NC(=O)c4ccc(C(C)(C)C)cc4)c3)nc2s1	0	?	-
COc1ccc2cc3cc(C(=O)NCc4ccc5c(c4)OCO5)oc3nc2c1	0	0	0
Cc1ccc(C)c(NC(=S)NC(NC(=O)Cc2cccc3ccccc23)C(Cl)(Cl)Cl)c1 (stereo not given)	0	7.9µM	0
CCOC(=O)C1=C(CSc2nc3ccccc3s2)NC(=O)NC1c1cc(C)ccc1C (stereo not given)	0	32µM	0
Brc1cc(Oc2cc(Br)c(Br)c(Br)c2Br)c(Br)c(Br)c1Br	0	?	-
Cc1cc([N+](=O)[O-])cc(C)c1OCC(=O)N/N=C/c1ccc(OC(=O)c2ccccc2)cc1	0	13µM	0
CCc1ccccc1NC(=O)c1nnn(CC(=O)Nc2c(C)cc(C)cc2C)c1N	0	32µM	-
N#Cc1c(C(F)(F)F)cc(-c2cccs2)nc1SCc1cccnc1	32µM	?	0
O=C(CCc1ccccc1)Nc1ccc(N2CCCCC2)cc1	0	0	0
O=C(Nc1ccc(F)cc1)C(c1ccccc1)N1CCN(S(=O)(=O)c2ccc3ccccc3c2)CC1 (stereo not given)	0	?	?
CCc1nnc(NC(=O)c2ccc(COc3ccccc3)o2)s1	0	?	0
CSc1cc(-c2ccccc2)[nH]c(=O)c1C#N	-	-	0
N#Cc1c(C(F)(F)F)cc(-c2cccs2)nc1SCc1ccc(F)cc1	0	0	-
CC1CCN(c2ccc(/C=N/n3nnnc3N)cc2[N+](=O)[O-])CC1	0	0	0
CCc1ccc(OCC(=O)NNC(=O)CSc2ncnc3sc(C)c(C)c23)cc1	0	20µM	0
CC(=O)C1=C(C)NC(SCC(=O)c2ccc(C)cc2)=C(C#N)C1c1ccco1 (stereo not given)	0	0	0
N#Cc1cccc(NC(=O)N2CC[C@@]3(CCCN(C(=O)c4cccc(F)c4)C3)C2)c1	0	0	-
O=C(Nc1cnn(Cc2ccc(Cl)cc2Cl)c1)c1noc2c1CCc1ccccc1-2	0	7.9µM	-
COc1cccc(NC(=O)CSc2nc3c([nH]c4ccccc43)c(=O)n2-c2ccccc2)c1	0	?	-
CCn1c(=O)c(C(=O)NNS(=O)(=O)c2ccc(C)cc2)c(O)c2ccccc21	0	0	0
SMILES	Cruzain inh Det	Cruzain inh noDet	NS1 function inh
CC(C)(C)CC(=O)N[C@@H](Cc1ccccc1)c1nc2ccccc2[nH]1	-	-	0
CCOC(=O)C1CCCN(S(=O)(=O)c2ccc(N3CCCCS3(=O)=O)cc2)C1 (stereo not given)	0	0	-
Clc1cccc(C2Nc3cccc4cccc(c34)N2)c1Cl	-	-	0
Cc1ccc(C2Nc3cccc4cccc(c34)N2)s1	0	20µM	0
Cc1ccc(NS(=O)(=O)c2c(C)nc3sc(C)c(C)n3c2=O)cc1F	0	0	-
CC1CCN(c2ccc(/C=C(\C#N)c3nn(-c4ccccc4)c(N)c3C#N)cc2[N+](=O)[O-])CC1	0	0	0
O=C(COC(=O)/C=C/c1ccc(Cl)cc1Cl)Nc1cc(C(F)(F)F)ccc1N1CCOCC1	0	12.6µM	0
C=C(C)CSc1nnc([C@@H](N)Cc2ccccc2)o1	-	-	0
Oc1ccc(C2Nc3cccc4cccc(c34)N2)c(O)c1	?	16µM	0
O=C(Cc1ccccc1)Nc1ccc(N2CCOCC2)cc1	-	-	0
Cc1ccc(CNC(=O)Cn2nnc(C(=O)Nc3ccc(Br)cc3)c2N)cc1	-	-	0
CCOC(=O)Cn1c(-c2ccccc2)cc(SC)c(C#N)c1=O	-	-	0
Cc1ccc(-n2ncc3c(NCCc4ccccc4)ncnc32)cc1	0	0	-
COc1ccc([C@]23Cc4cc(OC)c(OC)cc4C(O2)c2c(cc(C)oc2=O)O3)cc1	-	-	0
Cc1cc2sc(C)[n+](CCCOS(=O)(=O)O)c2cc1C	0	0	0
CCc1nnc(NC(=O)c2ccc(-c3cc(C(F)(F)F)ccc3Cl)o2)s1	0	0	0
O=C(Nc1ccc(N2CCCC2)cc1)C(c1ccccc1)c1ccccc1	0	7.9µM	0
N#Cc1ccc(NC(=O)C2Cc3ccccc3CN2S(=O)(=O)c2ccc(F)cc2)cc1 (stereo not given)	0	0	-
Cc1ccc(C)c(S(=O)(=O)N2CCN(C(C(=O)Nc3ccc(F)cc3)c3ccccc3)CC2)c1 (stereo not given)	0	25.1µM	0
O=C(Nc1ccc2c(c1)oc1ccccc12)c1ccc2c(c1)OCO2	0	?	0
O=C(COC(=O)/C=C/c1ccccc1)Nc1cc(C(F)(F)F)ccc1N1CCOCC1	0	0	0
CC(=O)c1c(C)n([O-])c2ccc(C)cc2[n+]1=O	0	1.58µM	0
Cc1ccc2c(c1)n([O-])c1c([n+]2=O)CCCC1	0	0	0
O=C1CC(c2nnc(Cc3ccc(F)cc3Cl)o2)CN1c1ccccc1 (stereo not given)	0	0	-
CC(C)c1nccn1Cc1ccc(Cl)cc1Cl	0	0	0
SMILES	Cruzain inh Det	Cruzain inh noDet	NS1 function inh
Cc1cc([N+](=O)[O-])cc(C)c1OCC(=O)N/N=C/c1ccc(OC(=O)c2ccccc2Br)cc1	0	10µM	0
COCOc1c2c(c(OCOC)c3c(OCOC)cccc13)/C(=N/NS(C)(=O)=O)C1=C2CCCC1	0	0	-
CCOC(=O)c1c(NC(=O)C(=O)N/N=C/c2ccccc2O)sc2c1CCCCC2	0	7.9µM	0
CCOC(=O)C1=C(c2ccccc2)NC(=S)NC1c1cccc([N+](=O)[O-])c1 (stereo not given)	0	0	0
Oc1cccc(Cl)c1	0	0	-
O=C(Nc1ccc(N2CCCC2)cc1)c1ccc(Br)cc1	-	-	0
COCCNc1nc(C)nc2c1nc(-c1ccccc1)n2CCN1CCCC1	0	0	-
CCOC(=O)c1c(NC(=O)c2ccc(C)cc2)sc2c1CCCCC2	0	0	-
CC(C)=CCc1c2c(c3occ(-c4ccc(O)c(O)c4)c(=O)c3c1O)C=CC(C)(C)O2	0	25µM!	0
Cc1ccc(CNC(=O)CSc2c(C(C)C)cnc3c2c(=O)n(C)c(=O)n3C)cc1	0	0	-
CCNc1ncc2nc(-c3cc(F)cc(F)c3)c(=O)n(C3CC3)c2n1	0	0	-
CCN(CC)c1ncnc2c1ncn2[C@@H]1O[C@@H](COP(=O)(O)OP(=O)(O)C(Br)(Br)P(=O)(O)O)[C@H](O)[C@H]1O	0	0	-
CCc1ccccc1NC(=O)Cn1nnc(C(=O)NCc2cccs2)c1N	0	20µM	-
CCCCNC(=O)c1ccc2c(=O)n(Cc3ccc(OC)cc3)c(=O)[nH]c2c1	0	0	-
Cc1cn2c(=O)c(S(=O)(=O)NCc3ccccc3Cl)c(C)nc2s1	0	0	-
Clc1ccccc1C1Nc2cccc3cccc(c23)N1	-	-	0
